Test results published in PubChem BioAssay (Tox21).
Active and inactive are the calls of the source. The call rests on the fitted dose curve; in most records, active means well fitted curve in the direction sought with a large enough effect in the repeat runs; inconclusive means weak or mixed curves; inactive means flat fitted curve, though single readings scatter.

experiment: qHTS assay to test for compound auto fluorescence at 590 nm (red) in HEK293 cell free culture (AID 720683); conditions: cell-free medium autofluorescence, Ex540/Em590 red; series mostly up to 91.3 µM; fluorescence, % of fluorescent control: at the top concentration
Outline: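 Tox21 10K library compounds were pinned into cell-free DMEM with 10% FBS and fluorescence was read at excitation 540 nm. Activity is expressed as Rose Bengal sodium equivalency.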
On the % scale 0 is the no-effect control and ±100 the full control effect.

| Structure (SMILES) | fluorescence, % of fluorescent control | outcome |
| --- | --- | --- |
| CS/C(C)=N/OC(=O)N(C)SN(C)C(=O)O/N=C(\C)SC | -0.101% (inactive) | – |
| [CH3][Sn]([CH3])([Cl])[Cl] | – | inactive |
| O=C=Nc1ccc(Cl)cc1 | 0.132% (inactive) | – |
| CCOP(=S)(OCC)SCn1nnc2ccccc2c1=O | 0.0614% (inactive) | – |
| COP(=S)(Oc1cc(Cl)c(Br)cc1Cl)c1ccccc1 (stereo not given) | -0.0254% (inactive) | – |
| CC(C)(C)c1cc([N+](=O)[O-])cc([N+](=O)[O-])c1O | -0.0084% (inactive) | – |
| CCCCC(O)(Cn1cncn1)c1ccc(Cl)cc1Cl (stereo not given) | -0.13% (inactive) | – |
| Clc1cccc2ccccc12 | 0.0171% (inactive) | – |
| Cl/C=C\C[N+]12CN3CN(CN(C3)C1)C2 | -0.116% (inactive) | – |
| Clc1cc(C(Cl)(Cl)Cl)cnc1Cl | -0.204% (inactive) | – |
| O=C1C(=O)c2cccc3cccc1c23 | 0.0298% (inactive) | – |
| CC1(C)CCC(Cc2ccc(Cl)cc2)C1(O)Cn1cncn1 (stereo not given) | 0.0118% (inactive) | – |
| CO/N=C(/C(=O)OC)c1ccccc1COc1ccccc1C | -0.136% (inactive) | – |
| O=C(NC(=O)c1c(F)cccc1F)Nc1ccc(OC(F)(F)C(F)OC(F)(F)F)c(Cl)c1 (stereo not given) | -0.581% [at 46 µM] (inactive) | – |
| O=C1c2ccccc2C(=O)C1C(=O)C(c1ccccc1)c1ccccc1 | 0.573% [at 46 µM] (inactive) | – |
| O=C1CN=C(c2ccccc2)c2cc(Cl)ccc2N1CC1CC1 | – | inactive |
| OC(c1ccc(Cl)cc1)(c1ccc(Cl)cc1)c1cccnc1 | 0.163% (inactive) | – |
| BrCC(Br)C1CCC(Br)C(Br)C1 (stereo not given) | 0.0271% (inactive) | – |

| Structure (SMILES) | fluorescence, % of fluorescent control | outcome |
| --- | --- | --- |
| CC(C)O.CC(C)O.OCCN(CCO)CCO.OCCN(CCO)CCO.[Ti] | -0.246% (inactive) | – |
| Cc1c(F)c(F)c(COC(=O)C2C(/C=C(\Cl)C(F)(F)F)C2(C)C)c(F)c1F (stereo not given) | -0.396% (inactive) | – |
| COC(=O)C(Br)CBr (stereo not given) | -0.13% (inactive) | – |
| CCOP(=S)(Oc1ccc([N+](=O)[O-])cc1)c1ccccc1 (stereo not given) | 0.0886% (inactive) | – |
| O=[N+]([O-])C(Br)(CO)CO | – | inactive |
| O=C(O)C(F)(F)C(F)(F)C(F)(F)C(F)(F)C(F)(F)C(F)(F)C(F)(F)C(F)(F)C(F)(F)F | 0.0303% (inactive) | – |
| NS(=O)(=O)C(F)(F)C(F)(F)C(F)(F)C(F)(F)C(F)(F)C(F)(F)C(F)(F)C(F)(F)F | 0.17% (inactive) | – |
| C/C(=C\c1ccccc1)[N+](=O)[O-] | -0.342% (inactive) | – |
| COCCOCCO | 0.623% (inactive) | – |
| Clc1cccc(SC2CCNCC2)n1 | 0.351% [at 46 µM] (inactive) | – |
| CC(C)(C)C(O)C(Oc1ccc(Cl)cc1)n1cncn1 (stereo not given) | -0.769% (inactive) | – |
| O=C(Nc1ccccc1)Nc1ccnc(Cl)c1 | 0.423% (inactive) | – |
| O=[N+]([O-])c1cc(C(F)(F)F)cc([N+](=O)[O-])c1Cl | -0.209% (inactive) | – |
| C=CC(=O)OCC(C)O (stereo not given) | 0.0145% [at 95.7 µM] (inactive) | – |
| O=C(O)CC(Cl)C(=O)O (stereo not given) | -0.0084% (inactive) | – |
| C=CCN1CC[C@]23c4c5ccc(O)c4O[C@H]2C(=O)CC[C@@]3(O)[C@H]1C5 | – | inactive |
| O=C(O)C1(c2ccc3c(c2)OC[C@H](Cc2ccc(-c4ccccc4)cc2)[C@H]3O)CCCC1 | -0.0138% (inactive) | – |

experiment: qHTS assay to test for compound auto fluorescence at 590 nm (red) in HepG2 cell free culture (AID 720684); conditions: cell-free medium autofluorescence, red 540/590 nm; series mostly up to 91.3 µM; fluorescence, % of Rose Bengal: at the top concentration
Outline: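 Readout: intrinsic compound fluorescence at 590 nm emission after 540 nm excitation, scaled to Rose Bengal sodium. Matrix was cell-free MEM with 10% FBS; DMSO vehicle wells served as control.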

| Structure (SMILES) | fluorescence, % of Rose Bengal | outcome |
| --- | --- | --- |
| CS/C(C)=N/OC(=O)N(C)SN(C)C(=O)O/N=C(\C)SC | -0.14% (inactive) | – |
| [CH3][Sn]([CH3])([Cl])[Cl] | – | inactive |
| O=C=Nc1ccc(Cl)cc1 | -0.0172% (inactive) | – |
| CCOP(=S)(OCC)SCn1nnc2ccccc2c1=O | 0.249% (inactive) | – |
| COP(=S)(Oc1cc(Cl)c(Br)cc1Cl)c1ccccc1 (stereo not given) | 0.132% (inactive) | – |
| CC(C)(C)c1cc([N+](=O)[O-])cc([N+](=O)[O-])c1O | -0.136% (inactive) | – |
| CCCCC(O)(Cn1cncn1)c1ccc(Cl)cc1Cl (stereo not given) | -0.0228% (inactive) | – |
| Clc1cccc2ccccc12 | -0.125% (inactive) | – |
| Cl/C=C\C[N+]12CN3CN(CN(C3)C1)C2 | -0.12% (inactive) | – |
| Clc1cc(C(Cl)(Cl)Cl)cnc1Cl | -0.193% (inactive) | – |
| O=C1C(=O)c2cccc3cccc1c23 | -0.149% (inactive) | – |
| CC1(C)CCC(Cc2ccc(Cl)cc2)C1(O)Cn1cncn1 (stereo not given) | -0.221% (inactive) | – |
| CO/N=C(/C(=O)OC)c1ccccc1COc1ccccc1C | 0.071% (inactive) | – |
| O=C(NC(=O)c1c(F)cccc1F)Nc1ccc(OC(F)(F)C(F)OC(F)(F)F)c(Cl)c1 (stereo not given) | 0.096% [at 46 µM] (inactive) | – |
| O=C1c2ccccc2C(=O)C1C(=O)C(c1ccccc1)c1ccccc1 | -0.301% [at 46 µM] (inactive) | – |
| O=C1CN=C(c2ccccc2)c2cc(Cl)ccc2N1CC1CC1 | – | inactive |
| OC(c1ccc(Cl)cc1)(c1ccc(Cl)cc1)c1cccnc1 | 0.121% (inactive) | – |
| BrCC(Br)C1CCC(Br)C(Br)C1 (stereo not given) | 0.0216% (inactive) | – |

| Structure (SMILES) | fluorescence, % of Rose Bengal | outcome |
| --- | --- | --- |
| CC(C)O.CC(C)O.OCCN(CCO)CCO.OCCN(CCO)CCO.[Ti] | 0.0683% (inactive) | – |
| Cc1c(F)c(F)c(COC(=O)C2C(/C=C(\Cl)C(F)(F)F)C2(C)C)c(F)c1F (stereo not given) | 0.0526% (inactive) | – |
| COC(=O)C(Br)CBr (stereo not given) | -0.111% (inactive) | – |
| CCOP(=S)(Oc1ccc([N+](=O)[O-])cc1)c1ccccc1 (stereo not given) | 0.0324% (inactive) | – |
| O=[N+]([O-])C(Br)(CO)CO | – | inactive |
| O=C(O)C(F)(F)C(F)(F)C(F)(F)C(F)(F)C(F)(F)C(F)(F)C(F)(F)C(F)(F)C(F)(F)F | -0.111% (inactive) | – |
| NS(=O)(=O)C(F)(F)C(F)(F)C(F)(F)C(F)(F)C(F)(F)C(F)(F)C(F)(F)C(F)(F)F | 0.136% (inactive) | – |
| C/C(=C\c1ccccc1)[N+](=O)[O-] | 0.0286% (inactive) | – |
| COCCOCCO | 0.445% (inactive) | – |
| Clc1cccc(SC2CCNCC2)n1 | 0.104% [at 46 µM] (inactive) | – |
| CC(C)(C)C(O)C(Oc1ccc(Cl)cc1)n1cncn1 (stereo not given) | 0.738% (inactive) | – |
| O=C(Nc1ccccc1)Nc1ccnc(Cl)c1 | -0.0024% (inactive) | – |
| O=[N+]([O-])c1cc(C(F)(F)F)cc([N+](=O)[O-])c1Cl | 0.0733% (inactive) | – |
| C=CC(=O)OCC(C)O (stereo not given) | 0.0332% [at 95.7 µM] (inactive) | – |
| O=C(O)CC(Cl)C(=O)O (stereo not given) | 0.0648% (inactive) | – |
| C=CCN1CC[C@]23c4c5ccc(O)c4O[C@H]2C(=O)CC[C@@]3(O)[C@H]1C5 | – | inactive |
| O=C(O)C1(c2ccc3c(c2)OC[C@H](Cc2ccc(-c4ccccc4)cc2)[C@H]3O)CCCC1 | -0.159% (inactive) | – |
